Experimental data: PubChem BioAssay

Target: Alpha-2C adrenergic receptor (Homo sapiens) (UniProt P18825)
Test: modulators of alpha2C/GIRK thallium flux, primary screen, cell-based, HEK293 alpha2C/GIRK1/2 (AID 624);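 further: slope of fluorescence ratio to pre-addition baseline per second over 15 to 24 s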
Settings: thallium flux BTC fluorescence, at 10 µM, actives lie on both sides

Sequence of Alpha-2C adrenergic receptor (Homo sapiens) (P18825 whole entry, looked up): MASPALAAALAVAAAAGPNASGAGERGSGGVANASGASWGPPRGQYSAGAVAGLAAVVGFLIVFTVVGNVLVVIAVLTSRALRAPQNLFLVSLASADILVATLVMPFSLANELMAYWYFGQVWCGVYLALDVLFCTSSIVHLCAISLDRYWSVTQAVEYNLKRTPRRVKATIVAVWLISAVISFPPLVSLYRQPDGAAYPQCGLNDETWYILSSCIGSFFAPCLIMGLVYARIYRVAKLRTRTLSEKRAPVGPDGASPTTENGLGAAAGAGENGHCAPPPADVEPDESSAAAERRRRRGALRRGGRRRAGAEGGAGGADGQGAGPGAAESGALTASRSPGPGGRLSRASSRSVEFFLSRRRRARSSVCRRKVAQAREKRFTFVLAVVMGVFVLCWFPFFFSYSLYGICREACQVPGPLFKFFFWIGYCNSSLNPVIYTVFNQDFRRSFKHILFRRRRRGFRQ

slope, inactive:
CCOC(=O)C1CCCN(C(=O)c2cc3c(=O)n4cccc(C)c4nc3n2C)C1 (stereo not given) 0.00547
COc1ccc(OC)c(S(=O)(=O)N2CCC(C(=O)NCc3ccccc3OC)CC2)c1 0.00487
CCOC(=O)N1CCN(C(=O)CSc2nnc(-c3cc(OC)cc(OC)c3)o2)CC1 0.00254
CCCC(=O)Nc1cnc(NC(=O)c2cccc(F)c2)cc1C 0.00559
COc1ccc2cc(C#N)c(SCC(=O)N3CCCC3)nc2c1 0.00554
c1ccc(CC2CCN(C(c3cccs3)c3nnnn3C3CCCC3)CC2)cc1 (stereo not given) 0.00517
COc1ccc(-n2c(=O)c3c4c(sc3n3c(C)nnc23)CCCC4)cc1 0.00664
CN(C)S(=O)(=O)NC(c1ccccc1)c1ccccc1 0.00605
COc1ccc(C2=NOC(C(=O)NC3CCCCC3)C2)cc1OC (stereo not given) 0.00464
CCCCCC1CC(CC(=O)O)C(=O)O1 (stereo not given) 0.00366
CC(c1ccccc1)n1cnc2ccccc21 (stereo not given) 0.00531
COc1ccc(OC)c(C2C(C(=O)Nc3ccc(F)cc3)=C(C)Nc3nc(CCCO)nn32)c1 (stereo not given) 0.00613
Cn1c(=O)c2c(nc(Br)n2CCSc2nnnn2-c2ccccc2)n(C)c1=O 0.00509
O=C(Nc1ccc(S(=O)(=O)Nc2ccc(Cl)cc2)cc1)C1CCCO1 (stereo not given) 0.0052
Fc1ccccc1Cn1nnc2c(-n3ccnc3)ncnc21 0.00439
O=C(c1ccc(Br)o1)N1CCN(c2ccc3nnc(-c4ccccc4)n3n2)CC1 0.00664
CC1Cc2nc(SCC(=O)Nc3nccs3)n(C)c(=O)c2S1 (stereo not given) 0.00648
CCOc1cc(-c2nc(-c3ccc(C)nc3OCC)no2)cc(OCC)c1OCC 0.00309
CCn1c(C(C#N)/C(=N\S(=O)(=O)c2cccs2)c2ccccc2)nc2ccccc21 (stereo not given) 0.00669
O=C(c1cnn2c1NC(c1ccco1)CC2C(F)(F)F)N1CCN(c2cccc(Cl)c2)CC1 (stereo not given) 0.00418
Oc1ccc(Cl)cc1-c1cc(-c2ccccc2)n[nH]1 0.00732
Cc1cccc(-c2cc3nc4c(c(N5CCOCC5)n3n2)CCCC4)c1 0.00597
CCc1nnc(NC(=O)c2cc3ccccc3oc2=O)s1 0.00433
O=C(CCS(=O)(=O)c1cccc2nonc12)Nc1cccc2c1CCCC2 0.00573
Cc1nn(-c2ccc(F)cc2)c2c1cc(C#N)c1nc3ccccc3n12 0.00318
Oc1c(C(c2ccccc2)N2CCc3ccccc3C2)sc2ncnn12 (stereo not given) 0.00688
O=C1CN(C(=O)COC(=O)c2ccccc2NC(=O)c2ccco2)c2ccccc2N1 0.00572
COc1cccc(-c2noc(C3CCCN(C(=O)Cc4ccccc4)C3)n2)c1 (stereo not given) 0.00584
CCCCCn1c(CN2CCN(C)CC2)nc2c1c(=O)n(C)c(=O)n2C 0.00637
CC(C)OC(=O)c1cccc(C(=O)O)n1 0.00557
CC1CCCCN1CCNS(=O)(=O)c1ccc2c(c1)oc(=O)n2C (stereo not given) 0.00417
CCCc1nnc2n1N=C(c1ccc(-c3cc(Cl)ccc3Cl)o1)CS2 0.00311
COc1cccc(CNc2nc3nc(C)c(Cl)c(C)n3n2)c1 0.00679
COc1ccc(CNc2nc(NCc3ccc(OC)cc3)n(S(C)(=O)=O)n2)cc1 0.00366
COc1cccc(NC(=O)N(Cc2ccco2)C(C)c2cccs2)c1 (stereo not given) 0.00569
Cc1nnc(SCC(=O)NCc2ccccc2)s1 0.00344
O=C(c1ccco1)N1CCN(CC2CC3C=CC2C3)CC1 (stereo not given) 0.00614
CCOC(=O)CSc1nnc2n1C(C)(C)Cc1ccccc1-2 0.00549
CCN(CC)CCN1C(=O)C(=O)/C(=C(/O)c2c(C)[nH]c(C(=O)OC)c2C)C1c1ccccc1OC (stereo not given) 0.00204
CCOC(=O)C(C)(C)Sc1nc2c(cnn2-c2ccc(C)cc2)c(=O)[nH]1 0.00578

Tested on: not listed separately
Test: inhibitors of Sendai virus-induced IRF3 signaling, primary screen, TLR/RLR signaling modifier project, cell-based, Sendai virus stimulus, luciferase, 10K MLSCN set (AID 602276;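 active means inhibition at or above 50% at 10 µM; inactive means inhibition below 50%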;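 further: firefly luciferase from ISG56 promoter only with Renilla not read in this screen; 0% = Sendai virus plus DMSO and 100% = medium plus DMSO without virus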)
Settings: HEK293 RL24 IRF3 luciferase reporter, at 10 µM, stronger effect = higher value

inhibition, inactive:
CCOC(=O)C1CCCN(C(=O)c2cc3c(=O)n4cccc(C)c4nc3n2C)C1 (stereo not given) 17.9%
COc1ccc(OC)c(S(=O)(=O)N2CCC(C(=O)NCc3ccccc3OC)CC2)c1 4.82%
CCOC(=O)N1CCN(C(=O)CSc2nnc(-c3cc(OC)cc(OC)c3)o2)CC1 12.2%
CCCC(=O)Nc1cnc(NC(=O)c2cccc(F)c2)cc1C -24.4%
COc1ccc2cc(C#N)c(SCC(=O)N3CCCC3)nc2c1 -0.637%
c1ccc(CC2CCN(C(c3cccs3)c3nnnn3C3CCCC3)CC2)cc1 (stereo not given) -0.349%
COc1ccc(-n2c(=O)c3c4c(sc3n3c(C)nnc23)CCCC4)cc1 4.81%
CN(C)S(=O)(=O)NC(c1ccccc1)c1ccccc1 20.5%
COc1ccc(C2=NOC(C(=O)NC3CCCCC3)C2)cc1OC (stereo not given) 14.9%
CCCCCC1CC(CC(=O)O)C(=O)O1 (stereo not given) 7.61%
CC(c1ccccc1)n1cnc2ccccc21 (stereo not given) 7.98%
COc1ccc(OC)c(C2C(C(=O)Nc3ccc(F)cc3)=C(C)Nc3nc(CCCO)nn32)c1 (stereo not given) 0.814%
Cn1c(=O)c2c(nc(Br)n2CCSc2nnnn2-c2ccccc2)n(C)c1=O 1.27%
O=C(Nc1ccc(S(=O)(=O)Nc2ccc(Cl)cc2)cc1)C1CCCO1 (stereo not given) 14.5%
Fc1ccccc1Cn1nnc2c(-n3ccnc3)ncnc21 -9.4%
O=C(c1ccc(Br)o1)N1CCN(c2ccc3nnc(-c4ccccc4)n3n2)CC1 -4.83%
CC1Cc2nc(SCC(=O)Nc3nccs3)n(C)c(=O)c2S1 (stereo not given) 11.6%
CCOc1cc(-c2nc(-c3ccc(C)nc3OCC)no2)cc(OCC)c1OCC -10.9%
CCn1c(C(C#N)/C(=N\S(=O)(=O)c2cccs2)c2ccccc2)nc2ccccc21 (stereo not given) 10.5%
O=C(c1cnn2c1NC(c1ccco1)CC2C(F)(F)F)N1CCN(c2cccc(Cl)c2)CC1 (stereo not given) 46.3%
Oc1ccc(Cl)cc1-c1cc(-c2ccccc2)n[nH]1 -23.7%
Cc1cccc(-c2cc3nc4c(c(N5CCOCC5)n3n2)CCCC4)c1 -9.84%
CCc1nnc(NC(=O)c2cc3ccccc3oc2=O)s1 -9.54%
O=C(CCS(=O)(=O)c1cccc2nonc12)Nc1cccc2c1CCCC2 -1.97%
Cc1nn(-c2ccc(F)cc2)c2c1cc(C#N)c1nc3ccccc3n12 9.91%
Oc1c(C(c2ccccc2)N2CCc3ccccc3C2)sc2ncnn12 (stereo not given) 12.6%
O=C1CN(C(=O)COC(=O)c2ccccc2NC(=O)c2ccco2)c2ccccc2N1 8.42%
COc1cccc(-c2noc(C3CCCN(C(=O)Cc4ccccc4)C3)n2)c1 (stereo not given) 9.8%
CCCCCn1c(CN2CCN(C)CC2)nc2c1c(=O)n(C)c(=O)n2C 1.18%
CC(C)OC(=O)c1cccc(C(=O)O)n1 11.6%
CC1CCCCN1CCNS(=O)(=O)c1ccc2c(c1)oc(=O)n2C (stereo not given) 15.8%
CCCc1nnc2n1N=C(c1ccc(-c3cc(Cl)ccc3Cl)o1)CS2 8.08%
COc1cccc(CNc2nc3nc(C)c(Cl)c(C)n3n2)c1 -16.5%
COc1ccc(CNc2nc(NCc3ccc(OC)cc3)n(S(C)(=O)=O)n2)cc1 2.7%
COc1cccc(NC(=O)N(Cc2ccco2)C(C)c2cccs2)c1 (stereo not given) 11%
Cc1nnc(SCC(=O)NCc2ccccc2)s1 1.7%
O=C(c1ccco1)N1CCN(CC2CC3C=CC2C3)CC1 (stereo not given) -7.24%
CCOC(=O)CSc1nnc2n1C(C)(C)Cc1ccccc1-2 -15.4%
CCN(CC)CCN1C(=O)C(=O)/C(=C(/O)c2c(C)[nH]c(C(=O)OC)c2C)C1c1ccccc1OC (stereo not given) 7.54%
CCOC(=O)C(C)(C)Sc1nc2c(cnn2-c2ccc(C)cc2)c(=O)[nH]1 9.78%
